Screening data (PubChem)
CYP2C9 act: CYP2C9 (human) activation; 96,000 tested, 1.4% active; P11712; AID 1024; activation factor at 5 µM; recombinant CYP2C9, luciferin-H conversion, luminescence; stronger effect = higher value; factor 1 = untreated enzyme, 0 = blocked;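 active = activation factor of 2 or more for CYP2C9 at a 5 µM dose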;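 also: 0 = sulfaphenazole-blocked wells and 1 = vehicle-only wells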
Target sequence (P11712 whole entry, looked up): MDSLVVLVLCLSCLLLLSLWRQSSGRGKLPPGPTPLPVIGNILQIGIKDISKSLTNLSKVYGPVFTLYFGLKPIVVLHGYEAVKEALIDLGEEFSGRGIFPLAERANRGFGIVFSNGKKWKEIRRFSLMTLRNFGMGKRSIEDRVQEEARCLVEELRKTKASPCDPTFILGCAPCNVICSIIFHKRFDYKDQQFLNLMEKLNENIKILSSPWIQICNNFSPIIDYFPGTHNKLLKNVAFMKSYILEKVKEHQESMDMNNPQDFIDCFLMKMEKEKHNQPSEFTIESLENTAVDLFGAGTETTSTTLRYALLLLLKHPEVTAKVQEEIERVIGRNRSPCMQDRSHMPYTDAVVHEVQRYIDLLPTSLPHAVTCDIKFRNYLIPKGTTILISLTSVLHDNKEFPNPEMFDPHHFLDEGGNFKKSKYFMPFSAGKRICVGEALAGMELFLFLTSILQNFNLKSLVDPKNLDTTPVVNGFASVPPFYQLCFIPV
CYP2C19 inh: blocks human cytochrome P450 2C19 | P33261 | CYP2C19 Supersomes, luciferin-H EGE luminescence, 30 min | 96,000 tested, 21% active | inhibition, % at 5 µM;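 active = CYP2C19 inhibition above a set limit at 5 µM in the primary screen, cut at about 50% in these data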;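 also: plate controls were negative control wells for no effect and 2.5 mM tranylcypromine positive control for full effect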
CYP2C19 act: activators of human cytochrome P450 2C19; recombinant CYP2C19, luciferin-H EGE luminescence; stronger effect = higher value; 0 = fully inhibited enzyme, 1 = untreated enzyme; 96,000 tested, under 10 active; P33261; activation factor at 5 µM;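 active = activation factor of at least 2 at 5 µM in the primary screen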;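 also: 0 = wells with 2.5 mM tranylcypromine and 1 = vehicle-only wells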
Plk1 PBD FP: inhibitors of human Plk1 polo box domain binding; inhibition, %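 (tested at about 20 µM)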; P53350; Plk1 PBD phosphopeptide binding, fluorescence polarization; 97,000 tested, 0.13% active; AID 693; in the data active = inhibition above about 34%, passing the limit was not always enough
PLK1 inh: PLK1 (human) kinase inhibition; inhibition, % at 10 µM; P53350; recombinant PLK1 kinase, TR-FRET peptide phosphorylation; 97,000 tested, 0.53% active;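 active = inhibition of 50% or more in the single-concentration screen; inactive = inhibition below 50%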;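 also: 0% = DMSO max control and 100% = H-89 dihydrochloride min control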
CYP2C9 inh: human CYP2C9 inhibition. CYP2C9 Supersomes, luciferin-H conversion, luminescence. inhibition, % at 5 µM. 96,000 tested, 20% active. AID 777;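 active = blocking of liver enzyme CYP2C9 beyond about 50% at 5 µM, limit read from the data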
* hit, by the source's call. Hits are enriched below; roughly 28% of the tested compounds scored in any of these assays.

O=c1c2c3nc4ccccc4nc3n(-c3cccc(F)c3)c2ncn1Cc1ccc2c(c1)OCO2 was read as CYP2C9 act 1, CYP2C19 inh -2.2, CYP2C19 act 1 and CYP2C9 inh -0.2.
For Nc1nonc1-c1nc2ccccc2[nH]1 the results were CYP2C9 act 0.8, CYP2C19 inh 20.9, CYP2C19 act 0.8, Plk1 PBD FP -12.1, PLK1 inh 20.2 and CYP2C9 inh 16.2.
O=C(CNCC1CCCCC1)Nc1ccccc1N1CCCCC1 was read as CYP2C9 act 0.5, CYP2C19 inh 73.9*, CYP2C19 act 0.3, Plk1 PBD FP 2.5, PLK1 inh -6.4 and CYP2C9 inh 48.0.
O=C(NCc1cccs1)Nc1cccc(Cl)c1 was read as Plk1 PBD FP -13.3 and PLK1 inh -7.6.
For CCOc1ccccc1C1CC(=O)NC(SCC(=O)Nc2nccs2)=C1C#N (stereo not given) the results were CYP2C9 act 0.3, CYP2C19 inh 60.1*, CYP2C19 act 0.4, Plk1 PBD FP -26.4, PLK1 inh 0.0 and CYP2C9 inh 67.0*.
`CCC(C)Sc1nc2c(c(=O)[nH]c(=O)n2C)n1C` (stereo not given) gave CYP2C9 act 1.1, CYP2C19 inh -5.8, CYP2C19 act 1.1, Plk1 PBD FP 12.2, PLK1 inh 4.3 and CYP2C9 inh -5.7.
For CCCCOC(=O)Nc1cc(OC)c(Cl)cc1OC the results were CYP2C9 act 0.4, CYP2C19 inh 98.4*, CYP2C19 act 0 and CYP2C9 inh 61.3*.
`O=C(c1cccs1)N1CCN(S(=O)(=O)c2ccccc2)CC1` gave CYP2C9 act 0.3, CYP2C19 inh 97.0*, CYP2C19 act 0, Plk1 PBD FP 3.3, PLK1 inh 0.8 and CYP2C9 inh 70.0*.
`CN(C)S(=O)(=O)c1ccc(S(=O)(=O)Nc2ccc3c(c2)oc2ccccc23)cc1` gave CYP2C9 act 0.7, CYP2C19 inh -18.5, CYP2C19 act 1.2, Plk1 PBD FP 4.9, PLK1 inh -0.3 and CYP2C9 inh 28.0.
Screening C(=C\c1ccccc1)/C=N/n1cnnc1 returned CYP2C9 act 0.7, CYP2C19 inh 83.7*, CYP2C19 act 0.2, Plk1 PBD FP -1.7, PLK1 inh -1.6 and CYP2C9 inh 28.0.
`O=C(NCC1CCCO1)C1CCC(N2C(=O)c3ccccc3C2=O)CC1` (stereo not given) gave CYP2C9 act 0.3, CYP2C19 inh 55.8*, CYP2C19 act 0.4, Plk1 PBD FP 15.0, PLK1 inh -9.7 and CYP2C9 inh 72.2*.
Screening COc1ccccc1Nc1nnc(SCC(=O)N2CCCC2)s1 returned CYP2C9 act 1.6, CYP2C19 inh 6.3, CYP2C19 act 0.9, Plk1 PBD FP 23.7, PLK1 inh -15.3 and CYP2C9 inh -63.7.
`COC(=O)Cc1cn(-c2ncc(C(F)(F)F)cc2Cl)c2ccccc12` gave CYP2C9 act 0.3, CYP2C19 inh 74.1*, CYP2C19 act 0.3, Plk1 PBD FP 2.6, PLK1 inh -3.3 and CYP2C9 inh 70.6*.
For CCOC(=O)C1CCCCN1Cc1ccc(F)cc1 (stereo not given) the results were CYP2C9 act 1.1, CYP2C19 inh 66.2*, CYP2C19 act 0.3, Plk1 PBD FP -10.0, PLK1 inh -11.0 and CYP2C9 inh -9.3.
Screening CCOc1ccc(-c2nnc3sc(COc4ccccc4)nn23)cc1 returned CYP2C9 act 1.1, CYP2C19 inh 16.6, CYP2C19 act 0.8, Plk1 PBD FP 1.2, PLK1 inh -4.3 and CYP2C9 inh -10.0.
`Cc1ccc(C(=O)O/N=C/c2c(N3CCOCC3)n(C)c3ccccc23)cc1` gave CYP2C9 act 0.2, CYP2C19 inh 67.5*, CYP2C19 act 0.3, Plk1 PBD FP -34.5, PLK1 inh -9.6 and CYP2C9 inh 84.0*.
`CCOC(=O)N1CCC(N(C(=O)Nc2ccc(CC)cc2)C(C)CC)CC1` (stereo not given) gave CYP2C9 act 0.8, CYP2C19 inh 14.7, CYP2C19 act 0.9, Plk1 PBD FP 26.2, PLK1 inh -0.4 and CYP2C9 inh 24.3.
Screening O=C(NCc1cccc(Cl)c1)c1cccc(C(F)(F)F)c1 returned CYP2C9 act 1.3, CYP2C19 inh 62.3*, CYP2C19 act 0.4, Plk1 PBD FP 1.4, PLK1 inh -0.7 and CYP2C9 inh -31.2.
For CCn1c(NCc2cc(OC)ccc2OC)nc2ccccc21 the results were CYP2C9 act 0.4, CYP2C19 inh 78.3*, CYP2C19 act 0.2, Plk1 PBD FP 18.8, PLK1 inh -16.1 and CYP2C9 inh 57.6*.
O=C(Nc1ccc2c(c1)OCO2)c1cccs1 was read as CYP2C9 act 0.7, CYP2C19 inh 42.7, CYP2C19 act 0.6, Plk1 PBD FP -3.1, PLK1 inh -6.8 and CYP2C9 inh 25.9.
`COc1ccc(C(=O)CN(C(=O)c2ccc(Cl)cc2)N2C(=O)C3CCCCC3C2=O)cc1` (stereo not given) gave CYP2C9 act 0.7, CYP2C19 inh 29.0, CYP2C19 act 0.7, Plk1 PBD FP 9.8, PLK1 inh -4.5 and CYP2C9 inh 33.8.
`Cc1ccsc1C(=O)OC1CCOC1=O` (stereo not given) gave CYP2C9 act 2.3*, CYP2C19 inh -7.4, CYP2C19 act 1.1 and CYP2C9 inh -127.2.
Screening Cn1c(/C=N/NC(=O)c2ccccc2)nc2ccccc21 returned CYP2C9 act 0.7, CYP2C19 inh 10.3, CYP2C19 act 0.9, Plk1 PBD FP 6.5, PLK1 inh -5.3 and CYP2C9 inh 34.1.
Cc1ccc(SC/C(O)=C(\C#N)c2nc3ccccc3n2C)cc1 was read as CYP2C9 act 0.5, CYP2C19 inh 30.3, CYP2C19 act 0.7, Plk1 PBD FP -5.4, PLK1 inh -4.0 and CYP2C9 inh 50.0*.
Screening Cc1noc2ncnc(Sc3ccccc3Cl)c12 returned CYP2C9 act 0.3, CYP2C19 inh 100.0*, CYP2C19 act 0, Plk1 PBD FP -6.8, PLK1 inh -1.8 and CYP2C9 inh 68.2*.
`O=C(O)CCCNS(=O)(=O)c1ccc(NCc2ccccc2)c(C(=O)O)c1` gave CYP2C9 act 1.1, CYP2C19 inh -18.9, CYP2C19 act 1.2, Plk1 PBD FP -15.2, PLK1 inh -2.9 and CYP2C9 inh -6.8.
`COc1ccc(NC(C)=O)cc1NC(=O)CSc1nc2ncccc2[nH]1` gave CYP2C9 act 0.4, CYP2C19 inh 28.9, CYP2C19 act 0.7, Plk1 PBD FP 27.0, PLK1 inh -15.5 and CYP2C9 inh 55.6*.
For CCOC(=O)c1c(SC)nc(SC)c2c1CCC2 the results were CYP2C9 act 1.1, CYP2C19 inh 30.1, CYP2C19 act 0.7, Plk1 PBD FP 5.9, PLK1 inh -14.5 and CYP2C9 inh -13.1.
`N#Cc1nc(COc2ccc(F)cc2)oc1N1CCN(Cc2ccccc2)CC1` gave CYP2C9 act 0.1, CYP2C19 inh 73.3*, CYP2C19 act 0.3, Plk1 PBD FP -8.0, PLK1 inh -3.4 and CYP2C9 inh 92.6*.
Screening Cc1c(NC(=O)CN2CCN(C(c3ccccc3)c3ccccc3)CC2)c(=O)n(-c2ccccc2)n1C returned CYP2C9 act 1, CYP2C19 inh 0.8, CYP2C19 act 1, Plk1 PBD FP -8.8, PLK1 inh -9.7 and CYP2C9 inh -4.3.
Screening COC(=O)c1c(NC(=O)CN2CCOCC2)sc2c1CCC(C)C2 (stereo not given) returned CYP2C9 act 0.6, CYP2C19 inh 19.1, CYP2C19 act 0.8, Plk1 PBD FP 13.3, PLK1 inh -7.2 and CYP2C9 inh 38.5.
Screening CCCC1C2C(=O)N(c3ccccc3OCC)C(=O)C2ON1c1ccccc1 (stereo not given) returned CYP2C9 act 0.5, CYP2C19 inh 25.6, CYP2C19 act 0.7, Plk1 PBD FP -19.0, PLK1 inh -3.0 and CYP2C9 inh 47.2.
Screening CCc1cc(=O)oc2c(C)c(OCC(=O)N3CCCc4ccccc43)ccc12 returned CYP2C9 act 0.1, CYP2C19 inh 65.5*, CYP2C19 act 0.3, Plk1 PBD FP -21.6, PLK1 inh 6.4 and CYP2C9 inh 93.5*.
